# Laboratory results taken from PubChem BioAssay (Tox21).
# Where “and” joins values, the source holds several entries; their conditions need not be identical. Identical values can stand only once. Unmarked numbers belong to inactive results. Records with an inconclusive call do not appear. Where a call stands in place of a potency, no number is given. Calls of active or inactive are those of the source. Unless noted, the call rests on the fitted dose curve; in most records, active means well fitted curve in the direction sought with a large enough effect in the repeat runs; inconclusive means weak or mixed curves; inactive means no such curve, though single readings can be large; an effect the other way counts as inactive or inconclusive.
# Columns and labels:
# [1] = qHTS assay to test for compound auto fluorescence at 535 nm (green) in HEK293 cells (AID 720680)
# [2] = qHTS assay to test for compound auto fluorescence at 460 nm (blue) in HEK293 cell free culture (AID 720681)
# Outline: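 Compounds were added to cell-free DMEM with 10% FBS and fluorescence read directly. The blue channel used 405 nm excitation and 460 nm emission, with triamterene as the reference fluorophore.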
# [3] = qHTS assay to test for compound auto fluorescence at 535 nm (green) in HEK293 cell free culture (AID 720682)
# Outline: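 Intrinsic compound fluorescence is measured in culture medium containing 10% FBS, with excitation at 485 nm and detection at 535 nm, referenced to fluorescein.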
# [4] = qHTS assay to test for compound auto fluorescence at 590 nm (red) in HEK293 cell free culture (AID 720683)
# Outline: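 Cell-free wells of DMEM with 10% FBS received compound, and intrinsic fluorescence was read at excitation/emission 540/590 nm. Values expressed as equivalence to Rose Bengal sodium.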
# [5] = qHTS assay to test for compound auto fluorescence at 590 nm (red) in HepG2 cell free culture (AID 720684)
# Outline: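 Compound was pinned into wells holding MEM with 10% FBS and no cells, and red fluorescence was read at Ex/Em 540/590 nm. Signal is expressed as auto fluorescence equivalency relative to Rose Bengal sodium.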
# [6] = qHTS assay to test for compound auto fluorescence at 460 nm (blue) in HepG2 cell free culture (AID 720685)
# Outline: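 Compound (23 nL) or DMSO pinned into cell-free MEM with 10% FBS; blue fluorescence read at 405/460 nm excitation/emission, expressed as auto-fluorescence equivalency to triamterene.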
# [7] = qHTS assay to test for compound auto fluorescence at 460 nm (blue) in HepG2 cells (AID 720687)
# Outline: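 HepG2 cells in MEM with 10% FBS, attached overnight at 37 C, were exposed to compound or DMSO for 1 hr at 37 C, 5% CO2. Blue fluorescence was read at 405/460 nm, with triamterene as reference fluorophore.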
# [8] = qHTS assay to identify small molecule antagonists of the glucocorticoid receptor (GR) signaling pathway - cell viability counter screen (AID 720693); further: nearly all actives have a fitted effect of over 55% in size
# [9] = qHTS assay for identifying genotoxic compounds that show differential cytotoxicity against isogenic chicken DT40 cell lines with known DNA damage response pathways - Rev3 mutant cell line (AID 743014); further: nearly all actives have a fitted effect of over 55% in size; further: potency means the concentration at half of the fitted maximal effect
# [10] = qHTS assay to identify small molecule antagonists of the androgen receptor (AR) signaling pathway - cell viability counter screen (AID 743033; further: nearly all actives have a fitted effect of over 45% in size)
# [11] = qHTS assay to identify small molecule antagonists of the androgen receptor (AR) signaling pathway using the MDA cell line - cell viability counter screen (AID 743041; further: nearly all actives have a fitted effect of over 45% in size)
# Outline: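 MDA-kb2 AR-luc cells (MMTV-luciferase, AR/GR responsive) treated with compounds plus R1881 agonist for 16 h at 37C. CellTiter-Fluor added at 15.5 h; fluorescence read after 30 min in the same wells.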
# [12] = qHTS assay to identify small molecule antagonists of the thyroid receptor (TR) signaling pathway - cell viability counter screen (AID 743064); further: nearly all actives have a fitted effect of over 50% in size; further: potency means the concentration at half of the fitted maximal effect
# Outline: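 Same-well viability check: GH3.TRE-Luc cells stimulated with 1 nM T3 alongside test compound for 23.5 h, followed by CellTiter-Fluor fluorescence.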
# [13] = target: Glucocorticoid receptor (Homo sapiens) (UniProt P04150); experiment: qHTS assay to identify small molecule agonists of the glucocorticoid receptor (GR) signaling pathway (AID 720691; active means well fitted activation curve with a large enough effect in the signal ratio in the repeat runs, not every such curve was filed as active; the % refers to the signal ratio; further: potency means the concentration at half of the fitted maximal effect)
# Outline: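 Reporter read-out: fluorescence intensity following 2 h room-temperature LiveBLAzer B/G FRET substrate loading. Prior step: GR-bla HeLa cells held 4 h, then treated 18 h at 37 C.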
# [14] = target: Glucocorticoid receptor (Homo sapiens) (UniProt P04150); experiment: qHTS assay to identify small molecule antagonists of the glucocorticoid receptor (GR) signaling pathway (AID 720692; active means well fitted inhibition curve with a large enough effect in the signal ratio in the repeat runs, not every such curve was filed as active; the % refers to the signal ratio; further: potency means the concentration at half of the fitted maximal effect)
# Outline: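 Dexamethasone (5 nM final) stimulated a stably integrated GRE-beta-lactamase reporter in HeLa cells during 18 h co-incubation with compounds; signal was quantified as fluorescence intensity of B/G FRET substrate after 2 h.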
# [15] = qHTS assay for identifying genotoxic compounds that show differential cytotoxicity against isogenic chicken DT40 cell lines with known DNA damage response pathways - wild type cell line (AID 743012); further: nearly all actives have a fitted effect of over 60% in size; further: potency means the concentration at half of the fitted maximal effect
# Outline: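 Using parental DT40 (300 cells/well), compounds delivered in DMSO incubate 40 h at 37 C/5% CO2. CellTiter-Glo reagent then stands 30 min at room temperature, and luminescence gives cell viability.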
# [16] = qHTS assay for identifying genotoxic compounds that show differential cytotoxicity against isogenic chicken DT40 cell lines with known DNA damage response pathways - Rad54/Ku70 mutant cell line (AID 743015); further: nearly all actives have a fitted effect of over 60% in size; further: potency means the concentration at half of the fitted maximal effect
# [17] = target: Androgen receptor (Homo sapiens) (UniProt P10275); experiment: qHTS assay to identify small molecule antagonists of the androgen receptor (AR) signaling pathway (AID 743035; active means well fitted inhibition curve with a large enough effect in the signal ratio in the repeat runs, not every such curve was filed as active; the % refers to the signal ratio)
# Outline: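 Using qHTS, AR-UAS-bla GripTite HEK293 cells received compound, then R1881, and were cultured 16 h at 37C/5% CO2 before a 2 h room-temperature LiveBLAzer B/G FRET substrate step and fluorescence measurement.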
# [18] = qHTS assay to test for compound auto fluorescence at 535 nm (green) in HepG2 cell free culture (AID 720686)
# [19] = target: Androgen receptor (Homo sapiens) (UniProt P10275); experiment: qHTS assay to identify small molecule antagonists of the androgen receptor (AR) signaling pathway using the MDA cell line (AID 743042; further: nearly all actives have a fitted effect of over 55% in size)
# Outline: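 MDA-kb2 breast carcinoma cells carrying MMTV-luciferase (AR/GR responsive) were co-treated with compounds and the agonist R1881 for 16 h at 37C. Inhibition read as ONE-Glo luminescence; CellTiter-Fluor fluorescence measured in parallel for cytotoxicity.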
# Chain of Glucocorticoid receptor (Homo sapiens) (P04150 whole entry, looked up): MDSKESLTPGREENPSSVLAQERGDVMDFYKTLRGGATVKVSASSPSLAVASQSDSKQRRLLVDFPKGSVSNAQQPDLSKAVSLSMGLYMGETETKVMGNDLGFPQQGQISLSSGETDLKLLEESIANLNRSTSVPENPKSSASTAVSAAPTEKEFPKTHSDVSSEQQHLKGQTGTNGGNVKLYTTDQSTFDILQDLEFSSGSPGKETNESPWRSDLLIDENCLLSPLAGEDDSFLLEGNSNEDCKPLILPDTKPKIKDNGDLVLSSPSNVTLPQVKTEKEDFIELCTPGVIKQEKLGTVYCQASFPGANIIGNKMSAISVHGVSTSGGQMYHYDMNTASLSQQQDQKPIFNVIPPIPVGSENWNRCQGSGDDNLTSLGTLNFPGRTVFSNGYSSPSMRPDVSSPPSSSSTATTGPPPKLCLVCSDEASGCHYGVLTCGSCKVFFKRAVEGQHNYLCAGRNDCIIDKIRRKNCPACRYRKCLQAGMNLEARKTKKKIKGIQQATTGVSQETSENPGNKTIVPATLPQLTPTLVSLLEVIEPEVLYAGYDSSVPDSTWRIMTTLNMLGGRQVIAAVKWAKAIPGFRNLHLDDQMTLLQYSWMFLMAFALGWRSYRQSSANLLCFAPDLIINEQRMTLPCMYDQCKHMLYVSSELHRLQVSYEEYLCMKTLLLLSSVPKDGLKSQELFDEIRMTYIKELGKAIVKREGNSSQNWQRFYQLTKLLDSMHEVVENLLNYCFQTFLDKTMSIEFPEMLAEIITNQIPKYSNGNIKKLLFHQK
# Chain of Androgen receptor (Homo sapiens) (P10275 whole entry, looked up): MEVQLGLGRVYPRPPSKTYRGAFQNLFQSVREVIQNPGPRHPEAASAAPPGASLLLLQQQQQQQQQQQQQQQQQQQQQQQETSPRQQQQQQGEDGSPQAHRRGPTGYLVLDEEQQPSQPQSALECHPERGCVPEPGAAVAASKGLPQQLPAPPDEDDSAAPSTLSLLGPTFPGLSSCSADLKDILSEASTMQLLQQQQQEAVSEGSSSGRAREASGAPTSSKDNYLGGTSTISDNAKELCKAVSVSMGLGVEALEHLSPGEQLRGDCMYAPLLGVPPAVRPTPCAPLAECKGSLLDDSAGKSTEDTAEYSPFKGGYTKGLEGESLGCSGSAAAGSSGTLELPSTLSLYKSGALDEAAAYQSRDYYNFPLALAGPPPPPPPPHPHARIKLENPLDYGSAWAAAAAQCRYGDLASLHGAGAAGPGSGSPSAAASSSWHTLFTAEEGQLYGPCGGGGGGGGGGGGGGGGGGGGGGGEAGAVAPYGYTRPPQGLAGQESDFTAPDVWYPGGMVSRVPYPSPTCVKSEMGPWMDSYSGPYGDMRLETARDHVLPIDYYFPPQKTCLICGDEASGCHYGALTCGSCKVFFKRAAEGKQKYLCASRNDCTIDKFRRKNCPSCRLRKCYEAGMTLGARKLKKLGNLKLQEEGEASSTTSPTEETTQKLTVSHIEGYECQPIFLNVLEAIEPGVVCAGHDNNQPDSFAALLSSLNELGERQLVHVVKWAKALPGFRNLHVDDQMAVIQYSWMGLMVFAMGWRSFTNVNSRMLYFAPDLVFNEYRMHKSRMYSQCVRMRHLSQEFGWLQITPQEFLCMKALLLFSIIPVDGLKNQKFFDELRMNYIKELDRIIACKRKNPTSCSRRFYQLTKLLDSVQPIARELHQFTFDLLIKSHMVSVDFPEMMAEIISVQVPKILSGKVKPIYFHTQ
structure (smiles),measurement,setting,value
CCCCC(CC)COC(=O)COc1ccc(Cl)cc1C (stereo unspecified),outcome,[1],inactive
same,Potency,[2],inactive
same,outcome,[3],inactive
same,outcome,[4],inactive
same,outcome,[5],inactive
same,Potency,[6],inactive
same,Potency,[7],inactive
same,Potency,[8],inactive
same,Potency,[9],68.6 µM (active)
same,Potency,[10],inactive
same,Potency,[11],inactive
same,Potency,[12],inactive
O=S(=O)(c1ccccc1)c1ccc(Cl)cc1,outcome,[1],inactive
same,Potency,[2],inactive
same,outcome,[3],inactive
same,outcome,[4],inactive
same,outcome,[5],inactive
same,Potency,[6],inactive
same,Potency,[7],inactive
same,Potency,[13],inactive
same,Potency,[14],inactive
same,Potency,[8],inactive
same,Potency,[15],61.1 µM (active)
same,Potency,[9],61.1 µM (active)
same,Potency,[16],48.6 µM (active)
same,Potency,[10],inactive
same,Potency,[11],inactive
same,Potency,[12],inactive
C/C=C(\C)C(=O)OCCC(C)CCC=C(C)C (stereo unspecified),outcome,[1],inactive
same,Potency,[2],inactive
same,outcome,[3],inactive
same,outcome,[4],inactive
same,outcome,[5],inactive
same,Potency,[6],inactive
same,Potency,[7],inactive
same,Potency,[13],inactive
same,Potency,[14],inactive
same,Potency,[8],inactive
same,Potency,[15],inactive
same,Potency,[10],inactive
same,Potency,[11],inactive
same,Potency,[12],inactive
CN(C)CCOC1=Cc2ccccc2Sc2ccc(Cl)cc21,outcome,[1],inactive
same,Potency,[2],inactive
same,outcome,[3],inactive
same,outcome,[4],inactive
same,outcome,[5],inactive
same,Potency,[6],inactive
same,Potency,[7],inactive
same,Potency,[13],inactive
same,Potency,[15],5.31 µM (active)
same,Potency,[9],6.68 µM (active)
same,Potency,[16],5.96 µM (active)
same,Potency,[12],10.6 µM (active)
C[C@@H]1C[C@H]2[C@@H]3CCC4=CC(=O)C=C[C@]4(C)[C@@]3(F)[C@@H](O)C[C@]2(C)[C@@]1(O)C(=O)CO,outcome,[1],inactive
same,Potency,[2],inactive
same,outcome,[3],inactive
same,outcome,[4],inactive
same,outcome,[5],inactive
same,Potency,[6],inactive
same,Potency,[7],inactive
same,Potency,[8],inactive
same,Potency,[9],0.553 µM (active)
same,Potency,[16],55.3 µM (active)
same,Potency,[10],inactive
same,Potency,[11],inactive
CC1=CC(O)CC(C)(C)C1 (stereo unspecified),outcome,[1],inactive
same,Potency,[2],inactive
same,outcome,[3],inactive
same,outcome,[4],inactive
same,outcome,[5],inactive
same,Potency,[6],inactive
same,Potency,[7],inactive
same,Potency,[13],inactive
same,Potency,[14],inactive
same,Potency,[8],inactive
same,Potency,[15],inactive
same,Potency,[9],inactive
same,Potency,[16],inactive
same,Potency,[10],inactive
same,Potency,[11],inactive
same,Potency,[12],inactive
CC(C)C(OC(=O)c1ccccc1)C(C)(C)COC(=O)c1ccccc1 (stereo unspecified),outcome,[1],inactive
same,Potency,[2],inactive
same,outcome,[3],inactive
same,outcome,[4],inactive
same,outcome,[5],inactive
same,Potency,[6],inactive
same,Potency,[7],inactive
same,Potency,[15],21.7 µM (active)
same,Potency,[9],27.3 µM (active)
same,Potency,[16],24.3 µM (active)
same,Potency,[10],inactive
same,Potency,[11],inactive
NC(=O)N(O)[C@@H]1COc2cc(OCc3ccccc3)ccc21,outcome,[1],inactive
same,Potency,[2],inactive
same,outcome,[3],inactive
same,outcome,[4],inactive
same,outcome,[5],inactive
same,Potency,[6],inactive
same,Potency,[7],inactive
same,Potency,[13],inactive
same,Potency,[14],inactive
same,Potency,[8],inactive
same,Potency,[9],68.6 µM (active)
same,Potency,[10],inactive
same,Potency,[11],inactive
same,Potency,[12],inactive
CCC(=O)Oc1ccc(/C(CC)=C(\CC)c2ccc(OC(=O)CC)cc2)cc1,outcome,[1],inactive
same,Potency,[2],inactive
same,outcome,[3],inactive
same,outcome,[4],inactive
same,outcome,[5],inactive
same,Potency,[6],inactive
same,Potency,[7],inactive
same,Potency,[15],48.6 µM (active)
same,Potency,[9],54.5 µM (active)
same,Potency,[16],48.6 µM (active)
same,Potency,[10],inactive
same,Potency,[11],inactive
same,Potency,[12],54.5 µM (active)
CCN(CC)CCNC(=O)c1ccc(NC(C)=O)cc1,outcome,[1],inactive
same,Potency,[2],inactive
same,outcome,[3],inactive
same,outcome,[4],inactive
same,outcome,[5],inactive
same,Potency,[6],inactive
same,Potency,[7],inactive
same,Potency,[13],inactive
same,Potency,[14],inactive
same,Potency,[8],inactive
same,Potency,[15],inactive
same,Potency,[9],inactive
same,Potency,[16],inactive
same,Potency,[17],inactive
same,Potency,[11],inactive
same,Potency,[12],inactive
CO[C@H]1C=CO[C@@]2(C)Oc3c(C)c(O)c4c(O)c(c5c(c4c3C2=O)=NC2(CCN(CC(C)C)CC2)N=5)NC(=O)/C(C)=C\C=C/[C@H](C)[C@H](O)[C@@H](C)[C@@H](O)[C@@H](C)[C@H](OC(C)=O)[C@@H]1C,outcome,[1],inactive
same,Potency,[2],inactive
same,outcome,[3],inactive
same,outcome,[4],inactive
same,outcome,[5],inactive
same,Potency,[6],inactive
same,Potency,[7],inactive
same,Potency,[13],inactive
same,Potency,[8],inactive
same,Potency,[15],16.8 µM (active) and 42.3 µM (active)
same,Potency,[9],23.7 µM (active) and 47.5 µM (active)
same,Potency,[16],11.9 µM (active) and 30 µM (active)
same,Potency,[10],inactive
same,Potency,[17],inactive
same,Potency,[11],inactive
same,Potency,[12],29.8 µM (active)
C[C@]12CCC(=O)C=C1C=C[C@@H]1[C@@H]2CC[C@@]2(C)[C@H]1CC[C@@]21CCC(=O)O1,outcome,[1],inactive
same,Potency,[2],inactive
same,outcome,[3],inactive
same,outcome,[4],inactive
same,outcome,[5],inactive
same,Potency,[6],inactive
same,Potency,[7],inactive
same,Potency,[13],inactive
same,Potency,[14],10.7 µM (active)
same,Potency,[8],inactive
same,Potency,[15],16.8 µM (active)
same,Potency,[9],23.7 µM (active)
same,Potency,[16],26.6 µM (active)
same,Potency,[10],inactive
same,Potency,[11],inactive
same,Potency,[12],inactive
CC(=O)[C@H]1CC[C@H]2[C@@H]3C=CC4=CC(=O)CC[C@@]4(C)[C@@H]3CC[C@]12C,"fluorescence, % of fluorescein",[1],-0.274% [at 18.6 µM]
same,"fluorescence, % of fluorescent control",[2],-0.214% [at 18.6 µM]
same,"fluorescence, % of fluorescent control",[4],-0.0895% [at 18.6 µM]
same,"fluorescence, % of Rose Bengal",[5],-0.458% [at 18.6 µM]
same,"fluorescence, % of fluorescent control",[6],-0.0065% [at 18.6 µM]
same,"fluorescence, % of fluorescein control",[18],-0.0891% [at 18.6 µM]
same,"fluorescence, % of fluorescent control",[7],0.0499% [at 18.6 µM]
same,Potency,[13],0.0007 µM (active)
same,Potency,[14],1.82 µM (active)
same,Potency,[8],inactive
same,Potency,[15],4.03 µM (active)
same,Potency,[9],3.59 µM (active)
same,Potency,[16],4.52 µM (active)
same,Potency,[10],inactive
same,Potency,[11],inactive
same,Potency,[19],inactive
same,Potency,[12],inactive
C=CC(C)(O)CCCC(C)CCCC(C)CCCC(C)C (stereo unspecified),outcome,[1],inactive
same,Potency,[2],inactive
same,outcome,[3],inactive
same,outcome,[4],inactive
same,outcome,[5],inactive
same,Potency,[6],inactive
same,Potency,[7],inactive
same,Potency,[13],inactive
same,Potency,[14],inactive
same,Potency,[8],inactive
same,Potency,[15],inactive
same,Potency,[9],inactive
same,Potency,[16],inactive
same,Potency,[10],inactive
same,Potency,[11],inactive
same,Potency,[12],inactive
C/C=C/C=C/CCCCCCCO,outcome,[1],inactive
same,Potency,[2],inactive
same,outcome,[3],inactive
same,outcome,[4],inactive
same,outcome,[5],inactive
same,Potency,[6],inactive
same,Potency,[7],inactive
same,Potency,[13],inactive
same,Potency,[14],38.9 µM (active)
same,Potency,[8],inactive
same,Potency,[15],21.7 µM (active)
same,Potency,[9],30.6 µM (active)
same,Potency,[16],24.3 µM (active)
same,Potency,[11],inactive
